Whole data set: some 33,000 sequences, median “E-score (-0.5 to 0.5)” near -0.041, cut for the highest 2% near 0.37. This is one part of a sample in which the highest values are shown more often than they occur.
Target: T1, Ecm22 (UniProt Q05958)
T1 sequence: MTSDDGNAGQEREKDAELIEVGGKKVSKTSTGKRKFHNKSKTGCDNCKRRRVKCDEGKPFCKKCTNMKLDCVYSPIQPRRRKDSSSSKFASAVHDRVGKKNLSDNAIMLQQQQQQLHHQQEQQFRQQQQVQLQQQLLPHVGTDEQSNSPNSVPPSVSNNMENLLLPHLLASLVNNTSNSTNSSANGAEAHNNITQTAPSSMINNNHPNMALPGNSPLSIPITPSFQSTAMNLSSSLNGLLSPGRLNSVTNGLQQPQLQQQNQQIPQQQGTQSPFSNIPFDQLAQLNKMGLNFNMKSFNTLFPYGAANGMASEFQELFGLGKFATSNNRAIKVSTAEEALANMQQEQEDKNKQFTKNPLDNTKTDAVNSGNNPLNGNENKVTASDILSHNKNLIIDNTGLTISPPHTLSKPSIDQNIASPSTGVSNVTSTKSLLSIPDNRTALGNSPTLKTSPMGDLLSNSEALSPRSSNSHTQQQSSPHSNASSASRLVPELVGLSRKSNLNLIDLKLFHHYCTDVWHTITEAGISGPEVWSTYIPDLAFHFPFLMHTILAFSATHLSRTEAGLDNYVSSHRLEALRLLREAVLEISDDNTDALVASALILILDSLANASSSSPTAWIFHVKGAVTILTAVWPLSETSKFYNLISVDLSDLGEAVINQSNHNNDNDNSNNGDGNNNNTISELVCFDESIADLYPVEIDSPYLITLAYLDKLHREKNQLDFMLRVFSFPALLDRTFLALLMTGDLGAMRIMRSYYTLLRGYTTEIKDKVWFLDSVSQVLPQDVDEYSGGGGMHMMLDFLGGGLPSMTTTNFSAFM
Assay: PBM E-score (8-mer binding enrichment) (E-score (-0.5 to 0.5)); higher = stronger / more preferred TF binding
Conditions: protein concentration: 200 nM; construct: GST-full length
Experimental: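 Universal 'all 10-mer' protein binding microarrays (Agilent AMADID 015681) probed with GST-tagged S. cerevisiae TFs (full-length or DBD) made by in vitro transcription/translation (PURExpress), about 100-200 nM. Bound TF was detected with fluorescent anti-GST. Each ungapped 8-mer (which stands for itself and its reverse complement) is scored by the PBM enrichment score (E-score), a modified Wilcoxon-Mann-Whitney statistic from -0.5 to +0.5, computed with the Universal PBM Analysis Suite. Scale: above 0.35 generally sequence-specific binding.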

| Sequence | PBM E-score |
| --- | --- |
| AATTTGCT | -0.0782 |
| AGGTCTGC | -0.195 |
| AACGACTG | 0.393 |
| CAGAACGC | -0.0854 |
| ACCCCGGT | 0.00636 |
| ATACGAGC | 0.49 |
| ACGCGGTG | -0.00032 |
| GGCCCGGA | -0.142 |
| CGACTGAA | 0.163 |
| CCGAACGG | 0.222 |
| CGGGAACG | 0.456 |
| ACGTTCAA | 0.188 |
| CACGAACA | 0.177 |
| CCGAGGGA | -0.0341 |
| AAGCGGCT | -0.0695 |
| ACGGGGGA | 0.16 |
| GGTTGTCA | -0.195 |
| ACGTATAA | 0.412 |
| CGTTGTGC | 0.116 |
| CACGTTCA | -0.131 |
| TTACGAAA | 0.403 |
| CGTACTTA | 0.375 |
| CACTGTCG | 0.109 |
| CATAACAC | 0.0539 |
| ATGGGCCC | -0.157 |
| CCGACGCG | 0.218 |

| Sequence | PBM E-score |
| --- | --- |
| ACGACCTA | 0.384 |
| AAGAGGGC | -0.297 |
| GGCAGGGA | -0.148 |
| CCTCGTGA | 0.201 |
| ACCCTTGG | -0.233 |
| ATTGTACC | 0.00485 |
| CTTGTGGC | -0.239 |
| AGGTCGTA | 0.458 |
| ACCGTATG | 0.325 |
| GCGTAAGA | 0.074 |
| AGAAGACA | 0.011 |
| AGTTTACA | -0.0418 |
| TCAAACGA | 0.452 |
| ACCCGTAG | -0.142 |
| TACGATGA | 0.438 |
| ACTACGAC | 0.329 |
| CCATTCCA | -0.228 |
| ATGGTTCA | 0.0295 |
| CACGAAAC | 0.147 |
| CCTTCGCA | 0.183 |
| AGCACCAT | -0.122 |
| AGTTCGTC | 0.207 |
| GCAGAGAC | -0.357 |
| CGTAACGA | 0.338 |
| GCCGTACA | 0.371 |
| ATGCGTCA | 0.0653 |

| Sequence | PBM E-score |
| --- | --- |
| GTGTACCA | 0.0289 |
| GACGAGCA | 0.0907 |
| TACTCACA | -0.0537 |
| TCGGTTAA | 0.387 |
| CAGTCTAA | 0.0425 |
| CCTTTCGA | 0.142 |
| GGCGGCAC | 0.0476 |
| TGCACGAA | 0.109 |
| CCTGTGTA | 0.00294 |
| AATACGGT | 0.21 |
| AATACGAT | 0.384 |
| GGTTACCA | 0.0711 |
| CTTGTGAA | -0.226 |
| CACCATGG | -0.173 |
| CGTACGGA | 0.373 |
| TACCGCAA | 0.0649 |
| GTTTAAAC | 0.285 |
| AAGGAGGC | -0.319 |
| ATCGTAGG | 0.144 |
| GACGTTAA | 0.0928 |
| CATACGGA | 0.362 |
| CAAAGCCA | -0.0435 |
| CGGGTCTC | 0.00746 |
| ACTCGTAC | 0.484 |
| AAATCTCT | -0.0179 |
| AACGGTTA | 0.27 |

| Sequence | PBM E-score |
| --- | --- |
| ACCCCAGT | -0.0793 |
| ATACGGTG | 0.388 |
| CCGTAACA | 0.2 |
| CAGGACCG | -0.0291 |
| ACGACGTG | 0.372 |
| ATTTATAA | 0.0523 |
| AATAACAA | -0.0956 |
| CACGACCA | 0.0103 |
| CAGAATCG | 0.17 |
| AGAACGAA | 0.422 |
| ATACGAGG | 0.488 |
| GAACCGGC | -0.0167 |
| GTCGCTAA | 0.289 |
| AGGGCGCG | -0.0881 |
| AACGAGGA | 0.449 |
| GGAACAGA | -0.378 |
| TAGACCGA | 0.175 |
| CGTTCCAC | 0.405 |
| GGACGAAA | 0.108 |
| AGAAGCCA | -0.0549 |
| GACGTACA | 0.211 |
| CCGTTCCG | 0.441 |
| CGTATCAC | 0.365 |
| CTATCGTA | 0.406 |
| AGTAAATA | 0.00942 |
| AGTAAACC | -0.0723 |

| Sequence | PBM E-score |
| --- | --- |
| CACGATCA | -0.00633 |
| AGCGTATA | 0.366 |
| ATATCGTC | 0.0456 |
| ACGATGCT | 0.283 |
| ACTCGGCT | 0.112 |
| ATTGACTC | -0.0667 |
| ACGTCGTG | 0.117 |
| GACGAATA | 0.0261 |
| AACGTTTA | 0.319 |
| AGGTACTG | -0.183 |
| ACGTACAA | 0.298 |
| CCGCGCGG | 0.263 |
| TACCACGA | 0.0887 |
| AAGAGGTG | -0.0239 |
| ATGCACCA | -0.108 |
| TGGGTAAA | 0.0399 |
| ACAACCGC | 0.111 |
| GGATCGAA | 0.251 |
| GTATAAAC | 0.403 |
| CAAACGAA | 0.438 |
| CTCCACAG | -0.248 |
| CGGCCGTA | 0.34 |
| AGTTTATC | 0.0904 |
| CGTTCGGA | 0.274 |
| ACTTCCAA | -0.156 |
| ATTCGTTA | 0.309 |

| Sequence | PBM E-score |
| --- | --- |
| AATGGGCA | -0.0348 |
| GACGTCTA | -0.23 |
| ATCCAAGC | -0.231 |
| ATACGGAC | 0.362 |
| TCGAGCGA | 0.0676 |
| ACGACTCG | 0.39 |
| AATACGTG | 0.15 |
| CTGGATGC | -0.159 |
| AGTGTACG | 0.389 |
| CCATACGA | 0.462 |
| ACGTTTAC | 0.304 |
| CACGATTA | 0.1 |
| ACGAGCCA | 0.404 |
| ATCGTACG | 0.437 |
| CACGACCC | -0.0107 |
| GGAAACAC | 0.0703 |
| ACCGACCT | 0.0975 |
| ACGAGTAA | 0.396 |
| GACAGGCA | -0.0606 |
| GGTACTGA | -0.0769 |
| GTTGCTCA | 0.108 |
| GTCCGAGA | 0.253 |
| AAACGGGT | 0.319 |
| TACGACGA | 0.469 |
| CGATCGAA | 0.164 |
| CTCACGAC | -0.0734 |

| Sequence | PBM E-score |
| --- | --- |
| GCGTCGAA | 0.0462 |
| CCGTTTAA | 0.441 |
| ATTTATAC | 0.401 |
| GCATACGA | 0.446 |
| ATCCGTAC | 0.363 |
| AAGCCGAA | -0.0177 |
| GTTTTCCA | 0.061 |
| ACGAGCAG | 0.383 |
| ACCAGGCT | -0.198 |
| CCGCAATA | 0.0155 |
| ATTCTAAA | 0.095 |
| GCGAACTA | 0.114 |
| AGAATTGC | -0.0838 |
| GCCTGCGC | -0.272 |
| AACTTAGA | -0.0444 |
| CTCTCTAA | -0.232 |
| AGGCCTGA | -0.274 |
| GCACGATA | 0.0343 |
| GGTATAAC | 0.0372 |
| CTTTTGCC | -0.0531 |
| AACGACGA | 0.444 |
| CCACGACC | 0.00845 |
| ATTAACGA | 0.402 |
| ACGAGGAA | 0.375 |
| GGTATGAC | -0.125 |
| CCCGTATA | 0.471 |

| Sequence | PBM E-score |
| --- | --- |
| CCTCGGCA | 0.165 |
| CTATACTC | 0.0609 |
| ACGGGGAC | 0.0581 |
| CTCTCGTA | 0.457 |
| ATCGGGCA | -0.122 |
| CAAAAGTA | -0.0653 |
| AATCGTTG | 0.165 |
| TCCGACCA | 0.16 |
| GATTCGGA | 0.171 |
| CATGCTCA | -0.229 |
| CCTCGTTA | 0.402 |
| CATCGTAC | 0.458 |
| CGTTACGC | 0.256 |
| AAGATACA | -0.046 |
| GGTTCATA | 0.0139 |
| AGTACAAA | 0.0199 |
| GTTCACCA | 0.0888 |
| ATAAACTG | 0.0158 |
| ACCCAGCG | -0.184 |
| CCGCCTAG | -0.193 |
| AGTATATG | -0.0215 |
| GGCCGTAC | 0.419 |
| AAGCCGTC | -0.0956 |
| CCCGAAGC | -0.0995 |
| GGACGGAA | -0.0866 |
| CACAATTC | -0.0282 |

| Sequence | PBM E-score |
| --- | --- |
| CGAACGTC | 0.0995 |
| ATGAGAGG | -0.151 |
| CAGGTACC | -0.126 |
| AGTCGCTC | 0.177 |
| GACGCCTA | -0.221 |
| CGAAAATC | 0.162 |
| GCGAGGCA | 0.296 |
| GGCGTTAA | -0.0419 |
| CAGCTAGA | -0.0476 |
| GCCCGGCC | -0.229 |
| GAAAAGAA | 0.0308 |
| GAACGGAC | 0.279 |
| GGTTCGGA | -0.1 |
| CATCCCCC | -0.207 |
| AATACGGC | 0.268 |
| AGCCTTAA | -0.0857 |
| AGCGTTTA | 0.168 |
| ATTCTACA | 0.0155 |
| ATCGTATA | 0.488 |
